Values joined by “and” are separate entries in the source; they are usually repeats but may differ in a detail not shown here. Identical values can stand only once. A structure can be active in one record and inactive in another. Active and inactive are the calls of the source. Rule for the calls: active = hit-call score of the fitted dose curve at least 0.9, where 1 is the maximum; inactive = score below 0.9.
Test: ATG_E_Box_CIS: Attagene CIS-FACTORIAL HepG2 Assay for human Enhancer Box (E-box) (AID 2282936)
Conditions: HepG2 E-box cis-reporter transcription, actives raise or lower the signal
Procedure: ATG_CIS is a cell-based, multiplexed-readout assay that uses HepG2, a human liver cell line, with measurements taken at 24 hours after chemical dosing in a 24-well plate.ATG_E_Box_CIS is one of 52 assay component(s) measured or calculated from the ATG_CIS assay. It is designed to make measurements of mRNA induction, a form of inducible reporter, as detected with fluorescence intensity signals by Reverse transcription polymerase chain reaction (RT-PCR) and Capillary electrophoresis technology.Data from the assay component ATG_E_Box_CIS was analyzed into 1 assay endpoint. This assay endpoint, ATG_E_Box_CIS, was analyzed with bidirectional fitting relative to DMSO as the negative control and baseline of activity. Using a type of inducible reporter, measures of mRNA for gain or loss-of-signal activity can be used to understand the reporter gene at the transcription factor-level as they relate to the gene USF1. Furthermore, this assay endpoint can be referred to as a primary readout, because this assay has produced multiple assay endpoints where this one serves a reporter gene function. To generalize the intended target to other relatable targets, this assay endpoint is annotated to the dna binding intended target family, where the subfamily is basic helix-loop-helix protein.
Human liver HepG2 cells are transiently transfected with multiple reporter transcription units (MRTUs) in 6-well plates using FuGene 6 reagent (Roche; 3 ml FuGene/1 mg DNA). The MRTU constructs are regulated by a cis-regulating element (promoter). […] A major difference between the CIS and TRANS system is that in CIS activities of endogenous TFs are measured, whereas the TRANS assay evaluates changes in activities of exogenous, chimeric NR-Gal4 proteins. […] At the end of 24 hour incubation, total RNA was isolated using TriZol reagent (Invitrogen). The isolated RNA is then reverse-transcribed using oligo(dT) primer and Mo-MLV reverse transcriptase (Invitrogen) with DNAse I (Ambion) treatment for 30 min. The one-tenth of the produced cDNA was amplified by PCR using Taq DNA polymerase (Invitrogen) and two reporter sequence-specific primers. The PCR products were fluorescently labeled by primer extension with 6-arboxyfluorescein (6-FAM) 5'-labeled reporter sequence-specific primer (2 min at 95 C, 20 s at 68 C and 10 min at 72 C) and these products were digested with 5U of HpaI (New England Biolabs) for 2h at 37 C. The fragments were purified using Qiaquick PCR columns (Qiagen), analyzed on an ABI 3130xL genetic analyzer (Applied Biosystems) with peak positions identified by using a set of X-rhodamine (ROX)-labeled MapMarker1000 molecular weight standards (BioVentures). The raw capillary electrophoresis data was processed using Attagraph software (Attagene).

SMILES	outcome	AC50
O=Cc1ccccc1C=O	inactive	
CC(=O)O[C@]1(C(C)=O)CC[C@H]2[C@@H]3C=C(Cl)C4=CC(=O)[C@@H]5C[C@@H]5[C@]4(C)[C@H]3CC[C@@]21C	inactive	165 µM (active) and 78.6 µM (active) and 50.5 µM (active)
C/C=C/c1ccc(OC)cc1	inactive	
CC(COCC(C)OC(=O)c1ccccc1)OC(=O)c1ccccc1 (stereo not given)	inactive	
COc1ccc(OC(F)(F)F)cc1CN[C@H]1CCCN[C@H]1c1ccccc1		11 µM (active)
CC(=O)CC(c1ccccc1)c1c(O)c2ccccc2oc1=O (stereo not given)	inactive	
O=[Si]=O	inactive	
CCCCCCC(C=O)=Cc1ccccc1	inactive	
COC(=O)[C@H]1[C@H]2C[C@@H]3c4[nH]c5cc(OC)ccc5c4CCN3C[C@H]2C[C@@H](OC(=O)c2cc(OC)c(OC)c(OC)c2)[C@@H]1OC		51.6 µM (active)
CC(C)NCC(O)c1ccc(O)c(O)c1 (stereo not given)	inactive	
CCN(CC)CCOc1ccc(C(=C(Cl)c2ccccc2)c2ccccc2)cc1	inactive	11.9 µM (active)
NC=O	inactive	
OCC(CO)n1cnc(-c2ccc(F)cc2)c1-c1ccnc(Oc2ccccc2)n1	inactive	
NC1CCCCC1	inactive	
Oc1ccc(O)cc1	inactive	
CC1=C(C)S(=O)(=O)CCS1(=O)=O		100 µM (active)
CCc1cc(C2=C(C(=O)O)N(c3ccccc3C(F)(F)F)S(=O)(=O)c3ccccc32)cc2c1OCO2	inactive	
CO[C@@H]1COCC[C@@H]1N[C@@H]1CC[C@@](C(=O)N2CCc3ncc(C(F)(F)F)cc3C2)(C(C)C)C1	inactive	
C/C=C/C=C/C(=O)O	inactive	

SMILES	outcome	AC50
O=C(O)CN(CC(=O)O)CC(=O)O	inactive	
Cc1cc(Cc2ccc(N)c(C)c2)ccc1N	inactive	
CCCCCCCCCCCCCCCCO	inactive	
COC(=O)CCCC(=O)OC	inactive	
S=c1[nH]c2ccccc2s1	inactive	
Cc1cn([C@H]2C=C[C@@H](CO)O2)c(=O)[nH]c1=O	inactive	
CCCCC(CC)COP(=O)(OCC(CC)CCCC)OCC(CC)CCCC (stereo not given)	inactive	
O=C1O[C@H]([C@H](O)CO)C(O)=C1O	inactive	
CN(C)C(=O)NC1(c2ccccc2)CCN(CC[C@@]2(c3ccc(F)c(F)c3)CN(C(=O)c3ccccc3)CCO2)CC1		162 µM (active)
CCCCCCCCCCCCCCOS(=O)(=O)O	inactive	
N[C@@H](Cc1c[nH]c2ccccc12)C(=O)O	inactive	
O=C(N[C@@H](c1ccccc1)[C@@H]1CCCCN1)c1cccc(C(F)(F)F)c1Cl	inactive	
Cn1cnc2c1c(=O)[nH]c(=O)n2C	inactive	
CC(C)OC(=O)C(C)(C)Oc1ccc(C(=O)c2ccc(Cl)cc2)cc1	inactive	
Cc1occc(=O)c1O	inactive	
O=C(O)c1[nH]n(-c2ccc(S(=O)(=O)O)cc2)c(=O)c1N=Nc1ccc(S(=O)(=O)O)cc1	inactive	
CC(=O)O	inactive	
COC(=O)CCC(=O)OC	inactive	
CC(=O)OC1CC(C)OC(C)O1 (stereo not given)	inactive	

— PubChem BioAssay (EPA / NIEHS)
